# Measurements published in PubChem BioAssay.
# The source made the active and inactive calls.
# What was measured:
# [1] = tested on: Plasmodium falciparum Sir2 (PF13_0152, Sir2A); experiment: Plasmodium falciparum Sir2A binding compounds – biochemical, small-molecule microarray, 635 nm fluorescence, primary screen (AID 1098); conditions: fluorescence 635 nm, higher = more signal;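 also: score merges spot fluorescence intensity with its signal-to-noise ratio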
# [2] = probe aDKK1 binding to arrayed compounds – biochemical, biotinylated probe, 635/667 nm fluorescence, primary screen (AID 1099); conditions: small-molecule microarray, higher = more signal;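 also: score merges 667nm spot fluorescence with signal to noise across triplicate slides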
# [3] = probe aCHRDL2 binding to arrayed compounds – biochemical, biotinylated probe, 635/667 nm fluorescence, primary screen (AID 1100); conditions: small-molecule microarray, higher = more signal
# [4] = change in splice reporter luminescence, either direction, cell-based, HEK293, spliceosome inhibition project, primary screen (AID 1101); conditions: HEK293 splicing luciferase reporter, 24 h, higher = more signal, called active from +8 up or from −8 down;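 also: HEK293 cells carrying a splicing-competent luciferase reporter gene; test concentration not given here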
# [5] = molecular target: Fibroblast growth factor 10 (Homo sapiens) (UniProt O15520); experiment: compounds binding fibroblast growth factor 10 – biochemical, small-molecule microarray, 635 nm fluorescence, primary screen (AID 1102); conditions: FGF10 binding, fluorescence 635 nm, higher = more signal
# [6] = tested on: glycogen synthase kinase-3 (GSK3A per assay name; protocol says GSK3B); experiment: compounds binding glycogen synthase kinase-3 – biochemical, small-molecule microarray, 635 nm fluorescence, GSK3A, primary screen (AID 1103); conditions: fluorescence 635 nm, higher = more signal; also: the record names both GSK3A and GSK3B
# [7] = molecular target: Epidermal growth factor receptor (Homo sapiens) (UniProt P00533); experiment: compounds binding epidermal growth factor receptor – biochemical, small-molecule microarray, 635 nm fluorescence, primary screen (AID 1104); conditions: EGFR binding, higher = more signal;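 also: score merges 667 nm emission intensity with spot signal to noise over triplicate slides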
# [8] = molecular target: Follistatin-related protein 3 (Homo sapiens) (UniProt O95633); experiment: compounds binding follistatin-related protein 3 – biochemical, small-molecule microarray, 635 nm fluorescence, primary screen (AID 1105); conditions: FSTL3 binding, higher = more signal;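 also: score merges emission near 667 nm and signal to noise per printed spot across three slides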
# [9] = molecular target: Dickkopf-related protein 1 (Homo sapiens) (UniProt O94907); experiment: small molecules binding DKK1 protein – biochemical, small-molecule microarray, 635 nm fluorescence scan, primary screen (AID 1106); conditions: higher = more signal;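 also: score merges emission near 667 nm with signal to noise over three replicate slides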
# [10] = tested on: Inhibin beta A chain (activin A); experiment: small molecules binding activin A – biochemical, small-molecule microarray, 635 nm fluorescence scan, primary screen (AID 1107); conditions: INHBA, higher = more signal;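 also: mouse activin A protein probed at 4.33 µg/mL on printed slides; score merges bound-protein fluorescence near 667 nm with spot signal-to-noise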
# [11] = tested on: Human papillomavirus type 1a protein E7 (residues 44-93); experiment: small molecules binding HPV E7 44-93 – biochemical, small-molecule microarray, residues 44-93, 635 nm fluorescence, primary screen (AID 1108); conditions: fluorescence 635 nm, higher = more signal;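 also: E7 fragment applied at 1 µg/mL in TBST for 1 h at 4 C; score combines spot fluorescence with its signal to noise ratio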
# [12] = hepatitis C replication reporter changes, two-sided – Huh7 cells, luciferase reporter, HCV replication inhibitor project, primary screen (AID 1109); conditions: Huh7 HCV replicon luciferase reporter, 48 h; higher = more signal;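 also: huh7 hepatoma cells harbouring a luciferase neomycin HCV replicon reporter; luciferase luminescence as measure of HCV replicon replication; test concentration not given here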
# [13] = molecular target: Left-right determination factor 2 (Homo sapiens) (UniProt O00292); experiment: small molecules binding LEFTY2 protein – biochemical, small-molecule microarray, 635 nm fluorescence scan, primary screen (AID 1110); conditions: higher = more signal
# [14] = molecular target: Calmodulin-1 (Homo sapiens) (UniProt P0DP23); experiment: small molecules binding calmodulin-1 with EGTA – biochemical, small-molecule microarray, Cy5-labelled CALM1, profiling panel (AID 1111); conditions: Cy5-CALM1 binding fluorescence, higher = more signal;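 also: labelled calmodulin applied in Tris saline Tween buffer holding calcium plus EGTA and DTT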
# [15] = molecular target: Calmodulin-1 (Homo sapiens) (UniProt P0DP23); experiment: small molecules binding Ca-loaded calmodulin-1 – biochemical, small-molecule microarray, Cy5-labelled CALM1, plus calcium, artefact control for SMM control-protein annotation, profiling panel (AID 1112); conditions: Cy5-CALM1 binding fluorescence, higher = more signal;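 also: score merges spot fluorescence with signal to noise from triplicate slides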
# [16] = probe aWnt5a binding to arrayed compounds – biochemical, biotinylated probe, 635/667 nm fluorescence, primary screen (AID 1113); conditions: small-molecule microarray, higher = more signal;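 also: score merges 667 nm fluorescence intensity with signal-to-noise per printed feature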
# [17] = probe aShh binding to arrayed compounds – biochemical, biotinylated probe, 635/667 nm fluorescence, primary screen (AID 1114); conditions: small-molecule microarray, higher = more signal;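 also: probe is biotin-labelled aShh protein from a stem cell growth factor screen; measures binding of labelled protein to compounds printed on the slide; score merges feature fluorescence at 667 nm with signal-to-noise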
# [18] = probe aNog binding to arrayed compounds – biochemical, biotinylated probe, 635/667 nm fluorescence, primary screen (AID 1115); conditions: small-molecule microarray, higher = more signal;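 also: probe is biotinylated aNog protein used at 0.15 µg/mL for 1 h at 4 C; z-score combines 667 nm fluorescence of each spot with its signal to noise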
# [19] = molecular target: Torsin-1A-interacting protein 1 (Homo sapiens) (UniProt Q5JTV8); experiment: compound microarray binding of lysate hLAP1 – cell lysate, small-molecule microarray, COS7 lysate, 635/667 nm fluorescence, primary screen (AID 1116); conditions: 635 nm fluorescence, higher = more signal
# [20] = molecular target: Alpha-bungarotoxin (Bungarus multicinctus) (UniProt P60615); experiment: compounds binding labelled alpha-BTX control protein – biochemical, small-molecule microarray, Alexa647 label, 635/667 nm fluorescence, artefact control for SMM control protein annotation, profiling panel (AID 1117); conditions: alpha-BTX-A647 binding fluorescence, higher = more signal
# Alpha-bungarotoxin (Bungarus multicinctus), sequence (P60615 whole entry, looked up): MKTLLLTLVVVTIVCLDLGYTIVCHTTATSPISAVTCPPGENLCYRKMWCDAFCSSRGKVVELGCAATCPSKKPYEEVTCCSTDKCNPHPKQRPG
# Fibroblast growth factor 10 (Homo sapiens), sequence (O15520 whole entry, looked up): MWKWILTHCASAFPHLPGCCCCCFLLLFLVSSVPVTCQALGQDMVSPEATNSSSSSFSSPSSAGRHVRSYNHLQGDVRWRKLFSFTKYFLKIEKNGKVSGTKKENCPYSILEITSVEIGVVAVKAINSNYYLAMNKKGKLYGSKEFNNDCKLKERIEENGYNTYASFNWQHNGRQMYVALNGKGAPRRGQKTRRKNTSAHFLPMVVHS
# Epidermal growth factor receptor (Homo sapiens), sequence (P00533 whole entry, looked up): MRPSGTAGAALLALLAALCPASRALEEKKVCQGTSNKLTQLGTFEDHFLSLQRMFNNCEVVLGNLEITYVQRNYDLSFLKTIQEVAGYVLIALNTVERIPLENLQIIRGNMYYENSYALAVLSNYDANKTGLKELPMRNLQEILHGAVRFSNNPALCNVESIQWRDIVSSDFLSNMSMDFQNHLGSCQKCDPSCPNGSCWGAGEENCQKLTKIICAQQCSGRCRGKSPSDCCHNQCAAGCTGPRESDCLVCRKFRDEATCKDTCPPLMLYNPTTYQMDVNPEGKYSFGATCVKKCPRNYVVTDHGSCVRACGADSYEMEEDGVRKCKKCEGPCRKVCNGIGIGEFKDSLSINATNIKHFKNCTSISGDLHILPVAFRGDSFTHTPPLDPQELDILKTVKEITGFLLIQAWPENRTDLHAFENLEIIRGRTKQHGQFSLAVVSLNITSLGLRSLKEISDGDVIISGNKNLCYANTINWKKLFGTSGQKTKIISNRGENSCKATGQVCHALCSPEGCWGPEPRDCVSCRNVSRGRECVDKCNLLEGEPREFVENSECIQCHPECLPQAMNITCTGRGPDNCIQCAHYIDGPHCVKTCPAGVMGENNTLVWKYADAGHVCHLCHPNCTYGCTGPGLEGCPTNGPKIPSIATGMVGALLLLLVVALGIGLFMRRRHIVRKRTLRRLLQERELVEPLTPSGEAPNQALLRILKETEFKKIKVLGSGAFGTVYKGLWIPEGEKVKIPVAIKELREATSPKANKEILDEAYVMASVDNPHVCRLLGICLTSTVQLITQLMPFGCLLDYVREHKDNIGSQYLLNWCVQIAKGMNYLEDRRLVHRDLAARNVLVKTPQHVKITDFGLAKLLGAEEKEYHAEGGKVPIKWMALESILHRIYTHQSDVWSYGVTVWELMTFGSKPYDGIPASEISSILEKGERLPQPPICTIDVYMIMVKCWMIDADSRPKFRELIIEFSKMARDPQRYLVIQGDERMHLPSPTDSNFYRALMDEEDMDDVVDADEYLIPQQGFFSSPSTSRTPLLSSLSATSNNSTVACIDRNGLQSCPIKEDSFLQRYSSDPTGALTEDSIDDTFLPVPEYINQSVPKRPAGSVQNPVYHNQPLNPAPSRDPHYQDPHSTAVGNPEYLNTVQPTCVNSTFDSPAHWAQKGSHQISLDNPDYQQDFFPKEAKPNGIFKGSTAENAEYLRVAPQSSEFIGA
# Left-right determination factor 2 (Homo sapiens), sequence (O00292 whole entry, looked up): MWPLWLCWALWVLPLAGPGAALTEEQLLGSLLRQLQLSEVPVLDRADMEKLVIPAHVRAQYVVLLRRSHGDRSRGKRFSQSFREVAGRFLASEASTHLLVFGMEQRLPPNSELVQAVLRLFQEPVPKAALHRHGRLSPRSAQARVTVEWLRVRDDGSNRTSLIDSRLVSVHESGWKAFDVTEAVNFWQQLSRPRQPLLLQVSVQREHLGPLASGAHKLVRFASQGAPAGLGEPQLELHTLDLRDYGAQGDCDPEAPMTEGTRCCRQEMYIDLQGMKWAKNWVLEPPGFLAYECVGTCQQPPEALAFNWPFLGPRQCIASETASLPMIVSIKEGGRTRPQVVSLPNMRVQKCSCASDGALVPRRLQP
# Follistatin-related protein 3 (Homo sapiens), sequence (O95633 whole entry, looked up): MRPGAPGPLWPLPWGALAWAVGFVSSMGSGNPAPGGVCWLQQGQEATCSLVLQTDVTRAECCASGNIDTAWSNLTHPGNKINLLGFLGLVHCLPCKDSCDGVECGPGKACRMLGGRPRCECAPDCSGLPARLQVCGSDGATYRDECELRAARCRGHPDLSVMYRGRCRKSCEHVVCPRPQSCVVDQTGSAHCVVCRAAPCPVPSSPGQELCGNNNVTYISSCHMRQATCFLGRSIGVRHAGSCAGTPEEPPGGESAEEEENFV
# Torsin-1A-interacting protein 1 (Homo sapiens), sequence (Q5JTV8 whole entry, looked up): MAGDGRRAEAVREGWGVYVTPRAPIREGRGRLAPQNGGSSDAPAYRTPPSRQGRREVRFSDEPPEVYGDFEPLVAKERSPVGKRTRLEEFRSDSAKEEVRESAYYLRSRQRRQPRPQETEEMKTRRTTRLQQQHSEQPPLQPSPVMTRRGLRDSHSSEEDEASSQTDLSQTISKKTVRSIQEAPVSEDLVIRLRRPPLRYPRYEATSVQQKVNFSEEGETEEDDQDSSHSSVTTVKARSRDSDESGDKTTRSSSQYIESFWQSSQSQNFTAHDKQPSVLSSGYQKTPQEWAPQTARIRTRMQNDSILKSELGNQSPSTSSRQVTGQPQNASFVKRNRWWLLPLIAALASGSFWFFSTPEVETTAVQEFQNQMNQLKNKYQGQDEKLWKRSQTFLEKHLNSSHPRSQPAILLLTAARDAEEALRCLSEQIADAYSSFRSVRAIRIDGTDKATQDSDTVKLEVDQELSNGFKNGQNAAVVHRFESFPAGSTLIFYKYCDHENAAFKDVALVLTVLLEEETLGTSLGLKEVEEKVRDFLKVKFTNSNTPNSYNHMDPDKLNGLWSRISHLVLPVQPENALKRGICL
# Dickkopf-related protein 1 (Homo sapiens), sequence (O94907 whole entry, looked up): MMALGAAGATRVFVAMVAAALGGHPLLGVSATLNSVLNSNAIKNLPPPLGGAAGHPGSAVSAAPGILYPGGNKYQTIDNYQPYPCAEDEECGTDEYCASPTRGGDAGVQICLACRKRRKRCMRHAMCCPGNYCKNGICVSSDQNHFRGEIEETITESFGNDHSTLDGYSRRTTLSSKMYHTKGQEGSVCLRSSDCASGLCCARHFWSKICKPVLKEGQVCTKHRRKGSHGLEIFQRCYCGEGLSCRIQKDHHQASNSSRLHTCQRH
SMILES,composite z-score [1],composite z-score [2],composite z-score [3],z-score [4],composite z-score [5],composite z-score [6],composite z-score [7],composite z-score [8],composite z-score [9],composite z-score [10],composite z-score [11],z-score [12],composite z-score [13],composite z-score [14],composite z-score [15],composite z-score [16],composite z-score [17],composite z-score [18],composite z-score [19],composite z-score [20]
COC(=O)[C@@H]1CC[C@@H](C)[C@H](c2ccc(Br)cc2)N1,0.644,-0.013,-0.0951,-0.203 (inactive),-0.0342,-0.0839,0.185,-0.155,0.133,0.987,-1.2,-0.198,0.445,-0.227,-0.0163,-0.136,-0.226,-0.247,-0.0359,-0.309
COc1cccc([C@H]2Oc3ccc(OC)cc3C(=NO[C@@H](C)c3cn([C@H](CO)Cc4ccccc4)nn3)[C@@H]2O)c1,0.482,-0.268,-0.303,-0.0241 (inactive),0.167,-0.58,-0.0558,-0.201,0.113,0.176,-0.429,-0.727,-0.36,0.465,-0.0011,-0.0836,0.0121,0.0918,-0.0881,-0.417
CO[C@H]1COC(=O)CC=C[C@H](C)[C@@H](OC)COC(=O)[C@H](C)COC(=O)CC=C[C@@H]1C,0.661,-0.822,-1.53,-0.0334 (inactive),0.0773,0.429,1.36,1.1,1.78,1.52,-0.61,0.507,1.33,-0.774,-1.62,-0.154,-0.439,-0.303,-0.396,-0.876
